# Assays:
# Format in all cases: functional
# Plasmodium falciparum [1] = test: GSK_TCMDC: Inhibition of Plasmodium falciparum 3D7 in whole red blood cells, using parasite LDH activity as an index of growth. Test compounds present at 2uM
# Plasmodium falciparum [2] = test: GSK_TCMDC: Inhibition of Plasmodium falciparum Dd2 in whole red blood cells, using parasite LDH activity as an index of growth. Test compounds present at 2uM
# HepG2 = test: GSK_TCMDC: Percent inhibition of human HepG2 cell line. Test compounds present at 10uM.
SMILES,Inhibition (Plasmodium falciparum [1]) [%],Inhibition (Plasmodium falciparum [2]) [%],Inhibition (HepG2) [%]
CC(C)CCCC(C)(C)NC[C@@H](O)[C@H](Cc1ccccc1)NC(=O)c1cccc(CCC2CC2)c1,98,52,100
COc1ccc2nccc(N3CCN(CCNCc4ccc5c(n4)NC(=O)CS5)CC3)c2n1.Cl,100,67,10
Br.CC(C)Oc1ccc(CCCON2C(=N)N=C(N)NC2(C)C)cc1,96,94,66
Cc1[nH]c(C)c(-c2ccc(OCc3cc(F)cc(F)c3)nc2)c(=O)c1Br,98,97,37
C[C@@H](N/C(=N\c1ccc(-c2ccccc2)cc1)Nc1ccc(C#N)cc1O)c1ccc(Br)cc1,99,95,9
FC(F)(F)c1ccc2[nH]c(-c3ccc(-c4cccc(CNCc5cnn(-c6ccccc6)n5)c4)cc3)nc2c1.O=C(O)C(F)(F)F,99,83,19
COc1cc(Cc2cnc(N)nc2N)cc(OCCn2ccccc2=O)c1OC,97,0,4
Cl.N=C(NCCc1ccc(Cl)cc1)c1ccc(Cl)c(Cl)c1,100,42,43
Cc1ccc(NC(=O)c2ccc3ncccc3c2)cc1OC1CCN(Cc2ccc(F)cc2)CC1.O=C(O)C(F)(F)F,91,22,6
CC1CN(c2ccc(NC(=O)c3ccsc3)cc2C(=O)N2CCN(Cc3ccc(C(C)(C)C)cc3)CC2)CC(C)O1 (centres undefined),90,80,12
Cc1cc([N+](=O)[O-])ccc1N1CCN(CCCCNC(=O)c2ccc(NC(=O)c3ccc(Cl)cc3)cc2)CC1,92,0,33
O=C(O)C(F)(F)F.OCC1CCN(Cc2ccc(-c3ccc(-c4nc5cc(C(F)(F)F)ccc5[nH]4)s3)cc2)CC1,100,90,35
CCN1CCN(c2cc(C)c3cc(NC(=O)c4ccc(Br)o4)ccc3n2)CC1,98,13,0
Cc1cc(C2CCN(CCCCNC(=O)c3ccc(-c4ccc(C#N)cc4)cc3)CC2)c(C)cc1O,96,96,27
Cc1ccc(S(=O)(=O)NC2CCN(c3ccnc4cc(Cl)ccc34)C2)cc1.O=C(O)C(F)(F)F (centres undefined),99,90,21
Cl.N=C(N)c1ccc(OCc2cccc(COc3ccc(C(=N)N)cc3I)c2)c(I)c1,100,100,7
Cc1cc(NCCCOc2ccc(Cl)cc2)nc(NCc2ccccc2)n1.Cl,95,20,45

SMILES,Inhibition (Plasmodium falciparum [1]) [%],Inhibition (Plasmodium falciparum [2]) [%],Inhibition (HepG2) [%]
N#Cc1ccc(N2CCN(Cc3cccc(-c4cccc(-c5nc6cc(C(F)(F)F)ccc6[nH]5)c4)c3)CC2)nc1.O=C(O)C(F)(F)F,99,50,15
COc1cc(-c2ccc3c(-c4ccc(C(=O)N5CCN(C)CC5)cc4)n[nH]c3n2)cc(OC)c1OC,91,54,27
CC(C)Cc1ccc(N2CCN(CCCCNC(=O)c3ccc(NC(=O)c4ccc(Cl)c(Cl)c4)cc3)CC2)cc1,94,25,21
CC(C)N1CCC(N(Cc2ccc(-c3ccc(Cl)cc3)cc2)C(=O)Cn2c(CCc3cccc(F)c3F)cc(=O)c3ccccc32)CC1.O=C(O)C(O)C(O)C(=O)O,96,73,62
O=C(NCCN1CCC(NC(=O)c2ccc(-c3ccccn3)s2)CC1)c1ccc(Cl)c(Cl)c1.O=C(O)C(F)(F)F,97,48,24
CC(C)N(Cc1cnc2nc(N)nc(N)c2n1)c1ccc(Cl)c(Cl)c1,100,98,63
O=C(O)C(F)(F)F.c1ccc2[nH]c(-c3ccc(-c4ccc(CN5CCN(CCN6CCOCC6)CC5)cc4)cc3)nc2c1,98,99,43
CON=Cc1ccn(-c2ccc(O)c3c2C[C@H]2C[C@H]4[C@H](N(C)C)C(O)=C(C(N)=O)C(=O)[C@@]4(O)C(O)=C2C3=O)c1.O=S(=O)(O)O,96,70,3
O=C(Nc1ccc(N2CCN(Cc3ccccc3)CC2)cc1)c1cccs1.O=C(O)C(F)(F)F,87,86,0
Cc1nc(-c2cccc(C(=O)Nc3cnc4ccccc4c3)c2)no1.O=C(O)C(F)(F)F,85,12,15
Cc1cc(C)cc(-n2c(C)cc(/C=C3\SC(=Nc4ccc(Cl)cc4)NC3=O)c2C)c1,97,97,12
COc1ccc2nccc([C@@H](O)CN3CCC(NCc4cc5ccccc5o4)CC3)c2c1.O=C(O)C(=O)O,96,72,17
CC1CCN(CC[C@H]2CCCN2S(=O)(=O)c2cccc(NC(=O)c3cc4ccccc4s3)c2)CC1,97,41,28
O=C(/C=C/c1ccc([N+](=O)[O-])cc1)N1CCC(NS(=O)(=O)c2cccc(C(F)(F)F)c2)CC1,94,8,0
Cc1nc2nc(N)nc(N)c2c(C)c1Cc1ccc(Cl)cc1.Cl,94,22,62
C=CCn1c(Cc2ccccc2)nnc1Sc1ccc(C#N)c([N+](=O)[O-])c1,86,43,7

# Source: ChEMBL document CHEMBL1157539, “Thousands of chemical starting points for antimalarial lead identification” (Nature, 2010)
